Mot1-301 SUMO: yeast Mot1-301 growth rescue at high temperature, primary screen, SUMOylation pathway inhibitor project, S. cerevisiae, ATP luminescence, 38.5C. S. cerevisiae Mot1-301 growth rescue; percent above DMSO median, 100 means doubled. growth rescue, % at 18.8 µM. hit rate 1% among 320,000;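 active = every valid replicate shows activation above 250% relative to neutral control wells; inactive = the rest, any valid replicate at or below 250%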
NTR1 ag: agonists of human NTR1, primary screen, imaging, U2OS cells, beta-arrestin-GFP, high content. activation, % at 20 µM. hit rate 0.17% among 330,000. AID 493036, 2011. NTR1-U2OS beta-arrestin-GFP spot imaging, agonist mode. Neurotensin receptor type 1 (Homo sapiens), P30989;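 active = activation at or above 40% of the spot to cytoplasm intensity ratio, with at least 20 cells analyzed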
Target sequence (P30989 whole entry, looked up): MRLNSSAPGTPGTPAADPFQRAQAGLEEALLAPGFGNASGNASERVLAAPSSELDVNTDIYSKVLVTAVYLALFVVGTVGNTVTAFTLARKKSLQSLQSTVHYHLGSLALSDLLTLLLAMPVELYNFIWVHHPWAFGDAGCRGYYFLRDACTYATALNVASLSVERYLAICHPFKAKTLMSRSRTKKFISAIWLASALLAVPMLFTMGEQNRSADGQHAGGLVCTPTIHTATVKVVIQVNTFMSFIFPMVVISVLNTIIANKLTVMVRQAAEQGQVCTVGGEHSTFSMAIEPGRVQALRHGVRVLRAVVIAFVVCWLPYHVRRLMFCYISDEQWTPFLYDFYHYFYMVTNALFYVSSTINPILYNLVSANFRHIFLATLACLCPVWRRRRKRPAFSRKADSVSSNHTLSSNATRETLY
Cardio protect: cardioprotection against H2O2-induced cell death, primary screen, uHTS, H9c2 cells, ATPLite luminescence. hit rate 0.63% among 360,000. AID 588492, 2011. protection from H2O2 cell death, % at 20 µM. H9c2 cardiomyocytes, H2O2 injury protection, 2 h;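 active = compounds giving at least 50% protection of heart cells from peroxide-induced death in the single-dose screen, raw or plate-pattern-corrected value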
GRIN3A LBD mod: binders of NR3A ligand-binding domain, primary screen, biophysical, differential scanning fluorimetry, uHTS. NR3A LBD differential scanning fluorimetry, Tm shift; 0% = protein alone, 100% = glycine-bound protein. Tm shift relative to glycine control, % at 25 µM. Glutamate receptor ionotropic, NMDA 3A (GRIN3A) ligand-binding domain. hit rate 2.5% among 340,000;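 active = melting temperature shift of at least 10% of the positive control shift, at one fixed dose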
AHR activator: AHR activators, primary screen, cell-based, luminescence, luciferase reporter, human. AHR-responsive luciferase reporter cells. activation, % at 5 µM. hit rate 2.5% among 320,000. AID 2796, 2010; in the data active = activation above about 47%
AI-2 QS mod: Vibrio harveyi AI-2 quorum sensing modulators, primary screen, JMH597 strain, luminescence/OD600 ratio; hit rate 0.4% among 300,000; Vibrio harveyi JMH597 AI-2 luminescence/OD600 ratio, 9 h; active compounds read low; strain lacks LuxN and CqsS sensors; 0 = neutral-control median; activity change, % at 7.5 µM; in the data active = activity change below about -75%, passing the limit was not always enough;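 also: luminescence divided by OD600 gain over 9 h not by final OD600 alone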
A number is an active result; - = inactive; . = no result shown; ! = not active in a repeat. The list is not random: actives were taken first. Their share in the collection is about 6.2%.

SMILES	Mot1-301 SUMO	NTR1 ag	Cardio protect	GRIN3A LBD mod	AHR activator	AI-2 QS mod
Cc1cccc(N(CC(=O)N2CCCCCC2)S(C)(=O)=O)c1C	-	-	-	-	.	-
Cc1ccc(Nc2nc(Nc3ccc(C)cc3)nc(SC3=NCCS3)n2)cc1	-	-	-	-	59.6	-
Cc1c(C(=O)N2CCN(CC(=O)Nc3ccccc3Cl)CC2)oc2ccc(Br)cc12	-	-	-	-	-	.
O=[N+]([O-])c1ccc(NN=Cc2ccc(O)cc2)nc1	.	.	-	26	.	.
COc1cc(-c2nc3ccc(C)cn3c2Nc2ccc3c(c2)OCCO3)ccc1O	-	-	-	23	-	-
O=C1CC(c2ccccc2)=Nc2ccccc2N1	-	-	-	-	75	-
CCOc1ccc(N2CC(C(=O)NC3CCSC3=O)CC2=O)cc1 (stereo not drawn)	-	-	-	-	-	-
O=C(Nc1ccc(-c2cn3ccccc3n2)cc1)c1cccs1	-	-	-	25.3	-	-
Cc1cccn2cc(-c3ccc(S(=O)(=O)N4CCOCC4)cc3)nc12	-	-	-	-	-	-
O=[N+]([O-])c1ccc(S(=O)(=O)Nc2ccccn2)cc1	-	-	-	-	-	-
C#CCOCCOCCOCCNc1nc(N2CCN(C(=O)[C@H](CO)n3cc([C@@H](N)C(C)C)nn3)CC2)nc(N2CCN(C(=O)[C@H](CO)n3cc([C@@H](N)C(C)C)nn3)CC2)n1	.	.	-	-	.	.
C[C@H]1c2cccc(O)c2C(O)=C2C(=O)[C@]3(O)C(O)=C(C(N)=O)C(=O)[C@@H](N(C)C)C3[C@@H](O)C21 (stereo partly drawn)	-	-	-	-	-	-120
Cc1cc(C)cc(NC(=O)c2sc3nc(C)cc(C)c3c2N)c1	-	-	-	-	-	-
O=C(Nc1cccc(F)c1)c1cc(S(=O)(=O)NCCC2=CCCCC2)ccc1F	-	-	-	22	-	-
CCCCn1c(SCC(=O)Nc2ccc(NC(C)=O)cc2)nc2ccccc2c1=O	-	-	-	33	-	.
Oc1ccc(Nc2nc(-c3ccccc3F)nc3ccccc23)cc1	-	-	-	25	-	-
NS(=O)(=O)c1ccc(CCNC(=O)c2cc([N+](=O)[O-])ccc2N2CCCCC2)cc1	-	-	-	-	-	-
COc1ccc(-c2cc(NC(C)=O)c3ncc(-c4cccc(C(C)=O)c4)n3c2)cc1OC	.	.	111	.	.	.
C=CC[C@H](CC(=O)NCCO)C(=O)NCCOC(=O)[C@@H](CC=C)Cc1ccc(F)cc1	-	-	-	-	-	.
CC(=O)Nc1ccccc1N(CC(O)Cn1c2ccccc2c2ccccc21)S(=O)(=O)c1ccc(C)cc1 (stereo not drawn)	-	-	-	13	-	-
O=C(Cn1nc(C(F)(F)F)c2c1CCCC2)Nc1ccc2c(c1)OCO2	-	-	-	-	50	-
O=S(=O)(c1cccc(-c2nc3n(n2)Cc2ccccc2-3)c1)N1CCCC1	-	-	-	13	-	-
C=C(C)C1CC=C(C)/C(=N/NC(=O)COc2ccc(C)cc2)C1 (stereo not drawn)	-	-	-	-	-	-
O=C(NNS(=O)(=O)c1ccc(Br)cc1)c1sccc1-n1cccc1	-	-	-	14	-	-
CCC1(c2ccc(F)cc2)NC(=O)N(CC(=O)NCC(=O)Nc2cccc(C)c2C)C1=O (stereo not drawn)	-	-	-	-	-	-
SMILES	Mot1-301 SUMO	NTR1 ag	Cardio protect	GRIN3A LBD mod	AHR activator	AI-2 QS mod
O=C(CSc1nc2nn(-c3ccccc3)c(=O)c-2c2n1CCCCC2)c1ccc(O)c(O)c1	-	-	100	-	-	.
O=C(CNS(=O)(=O)c1ccc([N+](=O)[O-])cc1)N/N=C\c1ccc(O)cc1	-	-	-	-	-	-
CCOC(=O)c1cnc(Nc2nc3ccccc3o2)nc1C	-	-	-	-	-	-
N#C/C(=C/c1ccc(-c2cccc([N+](=O)[O-])c2)o1)C(=O)Nc1nc(-c2cccs2)cs1	.	.	-	22.8	.	.
CCOC(=O)c1ccc(NC(=O)CN2CCN(C(=O)C3CCCO3)CC2)cc1 (stereo not drawn)	-	-	-	-	-	-
C/C(=N\Nc1nc2ccccc2[nH]1)c1ccc2c(c1)OCO2	-	-	-	-	128.1	-
C/C(=N\Nc1ccc([N+](=O)[O-])cc1)c1ccc(N)cc1	-	.	-	11	-	-
O=C(O)c1cccc(NC(=S)NC(NC(=O)c2cccc([N+](=O)[O-])c2)C(Cl)(Cl)Cl)c1 (stereo not drawn)	-	-	-	-	-	-
O=C(CC[C@H]1O[C@@H](n2ccc(=O)[nH]c2=O)[C@H](O)[C@@H]1O)NC1CCN(Cc2ccccc2)C1 (stereo partly drawn)	.	.	-	.	.	.
COc1ccc(C=C2SC(=O)NC2=O)cc1OC	.	.	-	16	.	.
CCCc1nc2cc3c(cc2[nH]1)n(C)c(=O)n3C	-	-	-	-	75	-
CN(C)CCC1(C2=CCCC2)CC/C(=C/c2ccc(Cl)cc2)C1=O (stereo not drawn)	.	.	-	-	.	.
CC(C)c1cccc(C(C)C)c1NC(=O)c1ccc(-c2cc(Cl)ccc2Cl)o1	.	.	-	.	.	.
CS(=O)(=O)c1ccc(-c2sc3ccccc3c2C(=O)NCCCN2CCOCC2)cc1	.	-	-	-	-	.
COc1cccc(CNC(=O)CSc2nc3ccc(C)cc3[nH]2)c1	-	-	-	-	53	-
O=C(c1ccccc1)N1CCN(c2ncnc3c2cnn3-c2ccccc2)CC1	-	-	-	-	61	-
COc1cc(/C=C/C=C2/CC/C(=C/C=C/c3ccc(O)c(OC)c3)C2=O)ccc1O	.	.	-	-	.	.
Cn1c(CN2CCCCC2)nc2cc([N+](=O)[O-])ccc21	-	-	-	-	67	-
O=C(CSc1ccc(Cl)cc1)Nc1ccc(-c2nc3ccccc3[nH]2)cc1	-	-	-	37.5	-	-
COc1ccc2[nH]c(=O)c(CNc3cccc(C)c3)cc2c1	.	-	-	-	-	-
CCc1ccccc1OCC(=O)NNCC(=O)Nc1cccc(C#N)c1	-	-	-	-	-	.
C[C@@H]1CN([C@H](C)CO)C(=O)c2cc(NC(=O)Nc3ccc(C(F)(F)F)cc3)ccc2O[C@H]1CN(C)Cc1ccc(Cl)c(Cl)c1	.	-	-	32	-	.
COc1ccc2[nH]cc(CCNC(=S)NCCc3ccccc3)c2c1	-	-	-	26.1	-	-
Cc1c(NS(=O)(=O)c2cccs2)cccc1-c1nc2cccnc2s1	-	-	-	-	-	-
Oc1ccc2ccccc2c1C=Nc1ccccc1-c1nc2ccccc2[nH]1	-	-	-	-	65	-
O=C(Nc1ccccc1)c1nc[nH]c1C(=O)NCCCCNC(=O)c1[nH]cnc1C(=O)Nc1ccccc1	-	-	81	-	-	.
O=c1c2cc(N3CCOCC3)ccc2[nH]c(=S)n1Cc1ccco1	-	-	-	-	-	-
